In ChEMBL document CHEMBL1201862, “PubChem BioAssay data set” (2004) one finds GI50 data, which are given here for 10 substances.

Screen size: about 52,000 sequences; about 3,900 (7.5%) were called active. Cut-off read from the data, not from the text of the source: active = GI50 up to about 1.1 µM and inactive = higher. Not all results are given here. Measured potencies and affinities stand elsewhere.

The subject of this assay is RXF 393.
Regarding “[Bis(aminomethyl)tetramethylenesilane]tetrachloropaltinum(IV), CHEMBL2146189”, the 50% growth inhibitory concentration (GI50) is 25.4 µM.
In the case of “[Bis(aminomethyl)pentamethylenesilane]tetrachloropaltinum(IV), CHEMBL2146204” it was 7.35 µM.
In the case of “[Bis(aminomethyl)dimethylsilane]tetrachloroplatinum(IV), CHEMBL2146190” it was 3.59 µM; in that of “[Bis(aminomethyl)dimethylsilane]dichloroplatinum (II), CHEMBL2146201”, 34.2 µM; in that of “[Bis(aminomethyl)pentamethylenesilane]dichloropaltinum(II), CHEMBL2146202”, 2.92 µM.
“cis-Bis[[(trimethylsilyl)methyl]amino]tetrachloroplatinum(IV), CHEMBL2146191” registered a concentration for 50% growth inhibition (GI50) of 2.72 µM. The GI50 values of the last two substances are within 1.5-fold of each other.
Next, “[Bis(aminomethyl)tetramethylenesilane]dichloropaltinum(II), CHEMBL2146205”: 12.6 µM.
In the case of “[Bis(aminomethyl)diethylsilane]tetrachloroplatinum(IV), CHEMBL2146203” it was 17.4 µM; in that of CISPLATIN, CHEMBL11359, 3.33 µM.
In the case of “mu-(1,7-nanodiamine-N,N')bis-(cis-aminedichloroplatimum (II)), CHEMBL2146215” it was 15.4 µM.
